Assay results published in PubChem BioAssay AID651717 (Broad Institute, 2012).
Screen size: about 1,200 compounds; about 950 (79%) were called active.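 How the source made its calls: active means signal rises and fitted curve reaches 40% activity at or below the top valid tested dose, in every replicate test; inconclusive means replicate tests give mixed calls; inactive means the rest, including activity in the opposite direction.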 So high a share suggests a set chosen from earlier hits. A selection follows. Entries with a potency or affinity are not part of this list.

assay: Bmi1-luciferase reporter activators in mESC, dose response, esBAF inhibitor project, mouse embryonic stem cells, cherry-pick (AID 651717); settings: firefly/renilla ratio, 24 h, hits give high values; at 35 µM unless noted;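 further: luciferase knocked into Bmi1 locus with EF-1a renilla as cell number control; rising ratio signals esBAF inhibition which derepresses Bmi1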

For CS(=O)(=O)NN1C(=O)c2ccccc2NC1c1cc2ccccc2nc1Cl (stereo not given), which max activity is on record?
Its max activity is 18.4% (inactive).

With COc1ccc(C(=O)O/N=C(\N)c2ccc(OC)c(OC)c2)c(OC)c1 as the compound, how does the max activity read?
Its max activity is 34.8% (inactive).

With O=C(NCC[C@@H]1CC[C@H](NC(=O)Nc2cc(F)ccc2F)[C@H](CO)O1)Nc1ccc(Cl)cc1 as the compound, how does the max activity read?
The max activity was 29.7% (inactive).

Which max activity does the source give for O=C(NCC[C@@H]1CC[C@@H](NC(=O)Nc2cc(F)ccc2F)[C@H](CO)O1)Nc1ccc(Cl)cc1 here?
The max activity was -11.9% [at 16 µM] (inactive).

With C[C@@H]1CN([C@H](C)CO)C(=O)c2c(c3ccccc3n2C)-c2ccccc2CO[C@H]1CN(C)C(=O)Nc1ccc2c(c1)OCO2 as the compound, how does the max activity read?
Its max activity is -14.5% (inactive).

Which max activity does the source give for CC(C)c1ccc(NC(=O)c2ccccc2NC(=O)C2CCCCC2C(=O)O)cc1 (stereo not given) here?
Its max activity is 41% (inactive).

Which max activity does the source give for Cc1cccc(NC2SC(=O)N(c3ccccc3)C2=O)c1 (stereo not given) here?
The max activity was 37.5% (inactive).

For O=C(/C=C/NNC(=O)c1ccccc1O)c1ccccc1, which max activity is on record?
The max activity was 4.98% [at 4.2 µM] (inactive).

With CCn1c(CCNC(=O)c2cccs2)nnc1SCC(=O)Nc1nc(-c2ccccc2)cs1 as the compound, how does the max activity read?
The max activity was 32.7% (inactive).

Which max activity does the source give for C[C@@H]1CCCCO[C@@H](CN(C)C(=O)Nc2ccccc2)[C@@H](C)CN([C@@H](C)CO)C(=O)c2cc(NC(=O)Nc3ccc4c(c3)OCO4)ccc2O1 here?
The max activity was 13.1% [at 16 µM] (inactive).

With C[C@@H]1CCCCO[C@@H](CN(C)C(=O)Nc2cccc3ccccc23)[C@H](C)CN([C@H](C)CO)C(=O)c2cc(NC(=O)Cc3ccccc3)ccc2O1 as the compound, how does the max activity read?
The max activity was -4.4% [at 2.1 µM] (inactive).

With Brc1ccc(N=C/C=C/C=C/Nc2ccc(Br)cc2)cc1 as the compound, how does the max activity read?
Its max activity is 9.66% [at 4.2 µM] (inactive).

With C[C@H](CO)N1C[C@H](C)[C@@H](CN(C)S(=O)(=O)c2cccs2)Oc2c(NC(=O)Nc3ccc4c(c3)OCO4)cccc2C1=O as the compound, how does the max activity read?
Its max activity is -24.2% (inactive).

For COc1cccc(-c2cnc(C(O)c3ccc(F)cc3)[nH]2)c1 (stereo not given), which max activity is on record?
The max activity was 32% [at 8 µM] (inactive).

Which max activity does the source give for OC(c1ccccc1)c1ncc(-c2ccccc2F)[nH]1 (stereo not given) here?
Its max activity is -21.5% (inactive).

Which max activity does the source give for CCc1ccc(C(O)c2ncc(-c3cccc(F)c3)[nH]2)cc1 (stereo not given) here?
The max activity was -31.3% (inactive).

With Cc1ccc(S(=O)(=O)N2CCOCC2)cc1C(=O)Nc1ccc(-c2cn3ccsc3n2)cc1 as the compound, how does the max activity read?
Its max activity is -8.19% (inactive).

With CC(C)c1ccc(Nc2ncc3c(n2)CCN(C(=O)Nc2ccc(F)c(Cl)c2)C3)cc1 as the compound, how does the max activity read?
Its max activity is 20.6% (inactive).

Which max activity does the source give for N#Cc1cccc(NC(=O)c2cc(C3CCCCN3S(=O)(=O)c3cccc4cccnc34)on2)c1 (stereo not given) here?
The max activity was -16.3% (inactive).

With O=C(Nc1ccc(F)c(Cl)c1)c1cc(C2CCCN(S(=O)(=O)c3cccc4cccnc34)C2)on1 (stereo not given) as the compound, how does the max activity read?
Its max activity is 29.2% [at 16 µM] (inactive).

Which max activity does the source give for COC(=O)c1ccc(-c2ccc(OC)c([C@H]3[C@H]4C=CC[C@@H](C)[C@@H]4C(=O)N3Cc3ccccc3)c2)cc1 here?
The max activity was -14.1% (inactive).

With O=C1C2C(c3cccc(/C=C/c4ccccc4)c3)CC=CC2C(c2ccc3ccccc3c2)N1Cc1ccccc1 (stereo not given) as the compound, how does the max activity read?
The max activity was 17.2% (inactive).

With CN(C)C(=O)CCc1ccc2c3c([nH]c2c1)[C@]1(CCc2ccccc2)[C@@H](C(=O)N2CCCCC2)C[C@H](CC(=O)NCCC2=CCCCC2)C(=O)N1CC3 as the compound, how does the max activity read?
Its max activity is -35% [at 8 µM] (inactive).

Which max activity does the source give for C[C@H](CO)N1C[C@H](C)[C@@H](CN(C)C(=O)Nc2ccc3c(c2)OCO3)Oc2ncc(C#CC3(O)CCCC3)cc2C1=O here?
Its max activity is -4.31% [at 16 µM] (inactive).

With C[C@H](CO)N1C[C@H](C)[C@H](CN(C)C(=O)Nc2ccc3c(c2)OCO3)Oc2c(NS(=O)(=O)c3ccccc3)cccc2C1=O as the compound, how does the max activity read?
The max activity was -12.7% (inactive).

With C[C@@H]1CCCCO[C@H](CN(C)S(=O)(=O)c2cn(C)cn2)[C@@H](C)CN([C@@H](C)CO)C(=O)c2cc(NC(=O)Nc3ccc4c(c3)OCO4)ccc2O1 as the compound, how does the max activity read?
The max activity was -8.77% [at 8 µM] (inactive).

With C[C@H](CO)N1C[C@H](C)[C@@H](CN(C)S(=O)(=O)c2cn(C)cn2)Oc2c(NC(=O)Nc3ccc4c(c3)OCO4)cccc2C1=O as the compound, how does the max activity read?
The max activity was -22.8% (inactive).

With Cc1ccc(S(=O)(=O)N[C@H]2CC[C@@H](CCNC(=O)Nc3ccc(Cl)cc3)O[C@H]2CO)cc1 as the compound, how does the max activity read?
Its max activity is -11.4% (inactive).

For O=C(NCC[C@H]1CC[C@H](NC(=O)Nc2cc(F)ccc2F)[C@H](CO)O1)Nc1ccc(Cl)cc1, which max activity is on record?
The max activity was 31.4% (inactive).

With C[C@H]1CN([C@@H](C)CO)C(=O)c2c(c3ccccc3n2C)-c2ccccc2CO[C@H]1CN(C)C(=O)Nc1ccc2c(c1)OCO2 as the compound, how does the max activity read?
The max activity was -25.1% (inactive).

For Cc1noc(C)c1NC(=O)N(C)C[C@@H]1Oc2ncc(C#CC3CC3)cc2C(=O)N([C@@H](C)CO)C[C@H]1C, which max activity is on record?
Its max activity is 9.7% [at 8 µM] (inactive).

Which max activity does the source give for O=C(Cc1ccc(Cl)cc1)NC1CCCCCC1 here?
Its max activity is 37.5% (inactive).

With CC(C)NC(=O)N(C)C[C@@H]1OCCCC[C@H](C)Oc2ccc(NC(=O)Nc3ccc4c(c3)OCO4)cc2C(=O)N([C@H](C)CO)C[C@@H]1C as the compound, how does the max activity read?
Its max activity is 11.4% [at 0.5 µM] (inactive).

For CS(=O)(=O)Nc1ccc(C2=NN(S(C)(=O)=O)C(c3cccs3)C2)cc1 (stereo not given), which max activity is on record?
Its max activity is 36.3% [at 16 µM] (inactive).

For COc1ccc(S(=O)(=O)N2Cc3ccccc3CC2C(=O)Nc2ccc3c(c2)OCO3)cc1 (stereo not given), which max activity is on record?
Its max activity is 17% [at 4.2 µM] (inactive).

With Cc1nc2cc(C(=O)O)ccc2s1 as the compound, how does the max activity read?
The max activity was 22% [at 16 µM] (inactive).

With CN(C(=O)c1cc2c(s1)-c1ccccc1S(=O)(=O)C2)c1ccccc1 as the compound, how does the max activity read?
The max activity was 29.1% (inactive).

For N=C1/C(=C/c2ccc(OCc3ccccc3)cc2)C(=O)N=C2SC(CC(=O)N3CCOCC3)=NN12, which max activity is on record?
The max activity was 23.9% (inactive).

For Cc1ccc(COc2ccccc2C(=S)N2CCCC2)cc1, which max activity is on record?
The max activity was 28.7% (inactive).

For C[C@H]1CN([C@@H](C)CO)C(=O)c2cccc(NC(=O)Nc3ccc(C(F)(F)F)cc3)c2O[C@@H]1CN(C)C, which max activity is on record?
The max activity was 14.9% [at 8 µM] (inactive).

With C[C@H](CO)N1C[C@H](C)[C@H](CN(C)C(=O)Nc2ccc3c(c2)OCO3)OCc2ccccc2-c2c(n(C)c3ccccc23)C1=O as the compound, how does the max activity read?
Its max activity is -46.6% (inactive).

Which max activity does the source give for COc1cccc(C(=O)Nc2ccc3c(c2)OC[C@@H](C)N(CCc2ccccc2)C[C@@H](C)[C@H](OC)CN(C)C3=O)c1 here?
The max activity was 9.35% [at 1 µM] (inactive).

Which max activity does the source give for CCCNC(=O)Nc1ccc2c(c1)OC[C@@H](C)N(Cc1ccc(-c3ccccn3)cc1)C[C@@H](C)[C@H](OC)CN(C)C2=O here?
Its max activity is -20.1% (inactive).

Which max activity does the source give for C[C@@H]1CN([C@@H](C)CO)C(=O)c2cc(NC(=O)Cc3cn(C)c4ccccc34)ccc2O[C@H]1CN(C)C(=O)Nc1ccc2c(c1)OCO2 here?
Its max activity is 9.93% [at 8 µM] (inactive).

For C[C@H](CO)N1C[C@H](C)[C@@H](CN(C)Cc2ccc(-c3ccccc3)cc2)Oc2ccc(NC(=O)CCCCCC(=O)Nc3ccccc3N)cc2CC1=O, which max activity is on record?
Its max activity is 16.8% [at 16 µM] (inactive).

For CO[C@@H]1CN(C)C(=O)c2ccc(NC(=O)c3nc4ccccc4s3)cc2OC[C@@H](C)N(Cc2cccnc2)C[C@H]1C, which max activity is on record?
Its max activity is 18.5% (inactive).

For CO[C@@H]1CN(C)C(=O)c2ccc(NC(=O)c3nc4ccccc4s3)cc2OC[C@@H](C)N(Cc2ccncc2)C[C@H]1C, which max activity is on record?
Its max activity is 38.8% (inactive).

For CO[C@@H]1CN(C)C(=O)c2ccc(NC(=O)c3nc4ccccc4s3)cc2OC[C@@H](C)N(Cc2cncnc2)C[C@H]1C, which max activity is on record?
The max activity was 21% [at 16 µM] (inactive).

With CC(C)(C)C(=O)[C@H]1[C@H](c2ccccc2)[C@@]2(N=C(c3ccccc3)OC2=O)C2c3ccccc3C=NN21 (stereo not given in full) as the compound, how does the max activity read?
The max activity was 19% [at 16 µM] (inactive).

Which max activity does the source give for CC1CCCN(C(=O)c2ccc(Cl)c(S(=O)(=O)N3CCCCCC3)c2)C1 (stereo not given) here?
The max activity was 6.03% [at 4.2 µM] (inactive).

With O=C(NCCc1ccc(F)cc1)c1cccc(NC(=O)c2ccccc2)c1 as the compound, how does the max activity read?
Its max activity is 21.2% (inactive).

For O=C(CNc1ccccc1F)Nc1cccc2ccccc12, which max activity is on record?
The max activity was -8.82% (inactive).

For C[C@H]1CCCCO[C@H](CN(C)S(=O)(=O)c2cn(C)cn2)[C@@H](C)CN([C@@H](C)CO)C(=O)c2cc(NC(=O)Nc3ccc4c(c3)OCO4)ccc2O1, which max activity is on record?
Its max activity is -6.42% [at 0.5 µM] (inactive).

For O=C(c1cc(COc2ccc(F)cc2F)on1)N1CC2C[C@@H]3CC1C[C@H](C2)C3, which max activity is on record?
Its max activity is 35.9% [at 16 µM] (inactive).

With C[C@@H]1CN([C@H](C)CO)C(=O)c2cc(NC(=O)Nc3ccc4c(c3)OCO4)ccc2O[C@@H](C)CCCCO[C@@H]1CN(C)S(=O)(=O)c1cn(C)cn1 as the compound, how does the max activity read?
The max activity was -6.88% [at 1 µM] (inactive).
